Bioassay records (PubChem)
Sampled rows, rich in hits. Any-hit rate of the full collection: about 3.9%.
H9c2 protect = protects H9c2 cardiomyocytes from peroxide injury; H2O2 injury protection, ATPLite, 2 h; protection from H2O2 cell death, % at 20 µM; 360,000 compounds, 0.63% hits; AID 588492;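 active means compounds giving at least 50% protection of heart cells from peroxide-induced death in the single-dose screen, raw or plate-pattern-corrected value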;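 further: 0% = DMSO wells with peroxide and 100% = DMSO wells without peroxide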
UBC9 SUMO inh = inhibitors of human SUMOylation (UBC9); HTRF SUMOylation assay, SAE1/SAE2 + UBC9, in vitro; 290,000 compounds, 0.36% hits; inhibition, % at 35 µM; in the data active means inhibition above about 50%, passing the limit was not always enough
Target sequence (P63279 whole entry, looked up): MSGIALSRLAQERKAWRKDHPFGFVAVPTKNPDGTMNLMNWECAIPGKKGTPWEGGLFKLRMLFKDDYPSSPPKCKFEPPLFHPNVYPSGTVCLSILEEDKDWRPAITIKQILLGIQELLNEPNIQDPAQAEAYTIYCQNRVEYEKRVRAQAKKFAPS
ALR H2O2 inh = human ALR oxidase inhibition via reduced H2O2; inhibition, % (test concentration not listed); P55789; 290,000 compounds, 3.8% hits; AID 485317; purified ALR, DTT oxidation, H2O2 HRP-luminol luminescence;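 active means mean replicate inhibition above about 79%, with every replicate also reaching it, limit read from the data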
Target sequence (P55789 whole entry, looked up): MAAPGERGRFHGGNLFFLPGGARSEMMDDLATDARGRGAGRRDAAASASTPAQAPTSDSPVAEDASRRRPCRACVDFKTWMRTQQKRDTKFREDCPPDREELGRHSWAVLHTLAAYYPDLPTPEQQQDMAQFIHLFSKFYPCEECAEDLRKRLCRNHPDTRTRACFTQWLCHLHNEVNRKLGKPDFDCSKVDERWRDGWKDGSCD
NTR1 ag = NTR1 (human) agonism; P30989; NTR1-U2OS beta-arrestin-GFP spot imaging, agonist mode; activation, % at 20 µM; 330,000 compounds, 0.17% hits;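 active means activation at or above 40% of the spot to cytoplasm intensity ratio, with at least 20 cells analyzed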;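 further: 0% = DMSO without peptide and 100% = 100 nM NTR1 peptide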
NTR1 ag conf = confirmation of agonists of human NTR1 | activation, % at 20 µM | NTR1-U2OS beta-arrestin-GFP translocation imaging | 480 compounds, 38% hits | shares compounds with NTR1 ag;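 active means mean activation at 20 µM of at least 40%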;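 further: 0% = DMSO without peptide and 100% = 100 nM NTR1 peptide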
* marks the source's active call; other numbers are inactive results; u = inconclusive; x = not tested or not shown.

SMILES	H9c2 protect	UBC9 SUMO inh	ALR H2O2 inh	NTR1 ag	NTR1 ag conf
O=C1c2ccc(Cl)cc2S(=O)(=O)c2cccc(C(=O)N3CCC(Cc4ccccc4)CC3)c21	-4	x	-3	52*	80*
Cc1ccc(NC(=O)CC2S/C(=N/c3nccs3)N(C)C2=O)cc1C (stereo not given)	-1	9	-4	10	x
Oc1cc(Br)ccc1C=Nc1ccc(N2CCCCC2)cc1	33	20	19	0	x
O=C(COc1ccc(F)cc1Cl)Nc1cc(S(=O)(=O)N2CCOCC2)ccc1N1CCCCC1	-5	5	-2	4	x
Cc1cccc(OCc2n(CC(=O)OC3CC(C)CCC3C(C)C)c3ccccc3[n+]2C)c1 (stereo not given)	-21	8	-12	92*	101*
CCCCCn1c(N2CCC(Cc3ccccc3)CC2)nc2c1c(=O)[nH]c(=O)n2C	-12	x	-3	41*	50*
Oc1ccc(Cl)cc1/C=C/c1ccc2cccc(O)c2n1	-17	-4	x	46*	17
O=C(c1ccc(Cl)cc1)C(CN1CCCCC1)c1ccccc1 (stereo not given)	-14	-9	97*	50*	60*
Cc1ccc2c(c1)[nH]c1c(N3CCN(Cc4ccccc4)CC3)ncnc12	-21	5	98*	56*	8
CCCOC(=O)c1cccc(Nc2nc(-c3cccnc3)nc3ccccc23)c1	-26	13	-4	44*	44*
Nc1nc2c(nc(N3CCCCC3)n2[C@@H]2O[C@H](CO)[C@@H](O)[C@H]2O)c(=O)[nH]1	2	-13	11	-1	x
COCCCn1c(=NC(=O)c2ccccc2)c(C#N)cc2c(=O)n3cccc(C)c3nc21	36	15	3	50*	20
CCOc1cc(N2CCOCC2)c(OCC)cc1NC(=O)COC(=O)c1c(C)noc1C	3	x	x	x	x
CCOC(=O)c1cc2sc(C)cc2n1C(C)C(=O)OCC (stereo not given)	-5	-23	1	0	x
Cn1ncc2c(Nc3cccc(Cl)c3)nc(Nc3cccc(Cl)c3)nc21	-4	-1	10	64*	29
CC(C)(C)c1nc(NC(=O)Nc2ccccc2)sc1Br	-31	-8	0	44*	11
CCC(=O)Nc1nnc(S(=O)(=O)N(CC)c2cc(C)cc(C)c2)s1	-4	14	-7	2	x
CCCCOc1ccc2c(c1)C(=O)c1cc(O)ccc1-2	-16	-14	63	41*	9
O=c1[nH]ncc(NCCCO)c1Cl	-8	-4	0	0	x
O=C(/C=C/c1ccc(OCCCF)cc1)Nc1ccnc(-c2ccncc2)n1	14	28	x	56*	-8
COc1cc2oc(-c3ccc(O)cc3)cc(=O)c2c(OC)c1O	-3	-1	x	3	x
Cc1cc(NC(=O)COc2ccccc2C)no1	-3	1	u	0	x
Cc1ccc(NC2Sc3ccccc3NC2=O)cc1Cl (stereo not given)	-11	-4	0	51*	9
CCOc1ccc(NC(=O)CCN2C(=O)c3cccc([N+](=O)[O-])c3C2=O)cc1	6	9	-10	1	x
COc1ccc(C(C(=O)NC2CCCC2)N(C(=O)c2snc(C(N)=O)c2N)c2ccccc2OC)cc1OC (stereo not given)	-2	34	x	61*	2
SMILES	H9c2 protect	UBC9 SUMO inh	ALR H2O2 inh	NTR1 ag	NTR1 ag conf
O=C(O)c1ccc2c(=O)n3c(nc2c1)/C(=C/c1ccc(F)cc1)CC3	12	18	x	2	x
C#CCOCCOCCOCCNc1nc(N2CCOCC2)nc(N2CCN(C(=O)[C@H]([C@@H](C)CC)n3cc(CCCCN)nn3)CC2)n1	0	14	-23	1	x
COc1ccccc1-c1cn[nH]c1-c1ccc(OCc2ccccc2F)cc1O	-12	-7	-2	40*	2
COc1ccc(/C=N/N2C(=O)c3ccccc3C2=O)cc1	4	-2	x	0	x
CCN(CC)C(=O)c1cccc(C)c1	-3	x	4	-1	x
COc1ccc(-c2cc(-c3cc(C)ccc3O)[nH]n2)cc1	-8	-17	50	44*	14
Cc1ccc(N2CCN(C(=O)C3CCCN(c4ncnc5c4nc4n5CCCCC4)C3)CC2)c(C)c1 (stereo not given)	-10	-8	-1	73*	29
C[C@@H](NC(=O)c1[nH]cnc1C(=O)Nc1cccc(Cl)c1)c1ccccc1	8	x	-18	45*	22
Cc1ccccc1-n1nc(C(=O)c2cccs2)cc(-c2nc3ccccc3[nH]2)c1=N	-14	-94	x	55*	2
